The nature of test [1]: qHTS assay to identify small molecule antagonists of the vitamin D receptor (VDR) signaling pathway - cell viability counter screen (AID 743225). Further: nearly all actives have a fitted effect of over 50% in size. An outline of the steps:
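Compounds were pinned onto VDR-bla HEK 293T cells together with 1-alpha,25-dihydroxyvitamin D3 at 3 nM final. After 16 h at 37C and 5% CO2 plus the reporter readout, cell viability was measured by CellTiter-Glo luminescence (30 min, room temperature).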
In general terms: qHTS replaces the single test concentration by a dilution series.

Test [2] is described as follows: qHTS assay to identify small molecule agonists of the NFkB signaling pathway (AID 1159509; active means well fitted curve in the direction sought with a large enough effect in the signal ratio in the repeat runs, not every such curve was filed as active; the % refers to the signal ratio; further: series mostly up to about 61 µM). An outline of the steps:
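NFkB-bla ME-180 cells with a beta-lactamase reporter under an NF-kB response element were plated overnight, treated with compounds in DMSO for 5 hr at 37 C, then loaded with FRET substrate for 1.5 hr at room temperature.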

Test [3] in a line: qHTS assay to identify small molecule agonists of the NFkB signaling pathway - cell viability counter screen (AID 1159515; calls by dose curve; further: series mostly up to about 61 µM; nearly all actives have a fitted effect of over 55% in size). An outline of the steps: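 5 hr compound treatment of NFkB-bla ME-180 cells (2,000/well, seeded overnight beforehand), followed by reporter substrate for 1.5 hr. CellTiter-Glo added afterward; luminescence after 30 min RT.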
The nature of test [4]: qHTS assay to identify small molecule agonists of the endoplasmic reticulum stress response signaling pathway (AID 1159516; active means well fitted activation curve with a large enough effect in the signal ratio in the repeat runs, not every such curve was filed as active; the % refers to the signal ratio). In a few lines: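 Reporter HeLa cells (ESRE-beta-lactamase) underwent 5 hr compound incubation at 37 C and 5% CO2 in quantitative HTS format. Detection followed 2 hr of FRET substrate loading at room temperature.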
A short description of test [5]: qHTS assay to identify small molecule agonists of the endoplasmic reticulum stress response signaling pathway - cell viability counter screen (AID 1159517; calls by dose curve;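 further: HeLa cells carrying an ER stress response element beta-lactamase reporter; series mostly up to about 61 µM; nearly all actives have a fitted effect of over 50% in size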). An outline of the steps: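 Luminescence readout: CellTiter-Glo, 30 min RT, same wells as the ESRE-bla reporter read. HeLa ESRE-bla, 1,500 cells/well, o/n 37 C; cpd 5 hr 37 C/5% CO2.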
A short description of test [6]: qHTS assay to identify small molecule antagonists of the retinoid-related orphan receptor gamma (ROR-gamma) signaling pathway - cell viability counter screen (AID 1159520). Further: nearly all actives have a fitted effect of over 50% in size. An outline of the steps:
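Tet-on ROR gamma CHO cells (1,000/well) were plated 4 hr, given compounds in DMSO for 2 hr at 37 C, then induced with 1 uM final doxycycline for 16 hr. Viability was read as ATP by CellTiter-Glo luminescence after 30 min.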

In test [7] the target is Nuclear receptor ROR-gamma (Homo sapiens) (UniProt P51449). Nature of the test: qHTS assay to identify small molecule antagonists of the retinoid-related orphan receptor gamma (ROR-gamma) signaling pathway (AID 1159521;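 further: CHO cells with doxycycline inducible ROR-gamma driving an RORE luciferase reporter; top concentration of the series differs between compounds; nearly all actives have a fitted effect of over 50% in size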). In a few lines: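 Test compounds were applied to Tet-on RORγ CHO cells 2 h ahead of doxycycline hyclate (1 uM final). Luciferase reporter activity was quantified by luminescence after 16 h at 37 C and 5% CO2.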

A short description of test [8]: qHTS assay to identify small molecule agonists of the AP-1 signaling pathway - cell viability counter screen (AID 1159525; calls by dose curve; further: nearly all actives have a fitted effect of over 55% in size). An outline of the steps:
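ME-180 AP-1-bla, 2500 cells/well, Opti-MEM + 0.5% dialyzed FBS; overnight 37 °C; cpd 15-pt titration, 5 h 37 °C; CellTiter-Glo 30 min RT; luminescence read; normalised to TOAB and DMSO controls.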

Test [9] is described as follows: qHTS assay to identify small molecule agonists of the AP-1 signaling pathway (AID 1159526; calls by dose curve).
The target in test [10] is Retinoic acid receptor RXR-alpha (Homo sapiens) (UniProt P19793). Nature of the test: qHTS assay to identify small molecule agonists of the RXR signaling pathway (AID 1159527; calls by dose curve; further: nearly all actives have a fitted effect of over 35% in size). An outline of the steps: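 Using 9-cis retinoic acid as the reference agonist, chemicals were tested in HEK 293T cells […] for 16 hr; substrate loading lasted 2 hr at room temperature.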
Sequence of Retinoic acid receptor RXR-alpha (Homo sapiens) (P19793 whole entry, looked up): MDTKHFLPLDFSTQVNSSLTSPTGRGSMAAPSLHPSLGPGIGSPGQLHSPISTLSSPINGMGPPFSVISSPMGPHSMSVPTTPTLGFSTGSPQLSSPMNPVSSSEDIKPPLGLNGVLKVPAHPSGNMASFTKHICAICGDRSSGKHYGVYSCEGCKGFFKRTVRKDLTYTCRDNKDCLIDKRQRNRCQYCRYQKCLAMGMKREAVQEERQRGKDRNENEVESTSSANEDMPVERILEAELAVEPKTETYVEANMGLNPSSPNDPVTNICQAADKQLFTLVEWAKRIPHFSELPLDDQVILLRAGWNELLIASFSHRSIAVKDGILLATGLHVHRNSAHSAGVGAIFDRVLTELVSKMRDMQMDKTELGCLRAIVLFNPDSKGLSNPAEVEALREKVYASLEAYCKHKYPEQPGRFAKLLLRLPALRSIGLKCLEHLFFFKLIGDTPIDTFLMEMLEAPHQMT

The nature of test [11]: qHTS assay to identify small molecule agonists of the RXR signaling pathway - cell viability counter screen (AID 1159529). In a few lines: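 Compounds dissolved in DMSO were pinned onto HEK 293T cells carrying a beta-lactamase reporter under RXR-alpha control and incubated 16 hr. Cytotoxicity was then quantified by CellTiter-Glo luminescence.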
The nature of test [12]: qHTS assay to identify small molecule antagonists of the retinoid acid receptor (RAR) signaling pathway - cell viability counter screen (AID 1159551). Further: nearly all actives have a fitted effect of over 35% in size. In a few lines:
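Seed C3RL4 cells; next day add compound, then retinol to 1 uM final; incubate 6 h at 37 C; add CellTiter-Glo; read luminescence after 30 min at RT.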

The nature of test [13]: qHTS assay to identify small molecule antagonists of the retinoic acid receptor (RAR) signaling pathway (AID 1159552; further: nearly all actives have a fitted effect of over 50% in size). An outline of the steps:
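Test chemicals and DMSO controls were pin-transferred onto C3RL4 cells a day after seeding; retinol (1 uM final) followed at once. Luminescent reporter output was quantified after 6 hr of co-incubation and 30 min with detection reagent.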

Test [14] in a line: qHTS assay to identify small molecule agonists of the retinoic acid receptor (RAR) signaling pathway (AID 1159553). Further: potency means the concentration at half of the fitted maximal effect. In a few lines: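 Activation of retinol signaling was monitored via a RARE luciferase reporter in C3RL4 cells. After 6 hr compound treatment at 37 C, detection reagent was added for 30 min at room temperature before luminescence reading.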
Test [15] in a line: qHTS assay to identify small molecule antagonists of the estrogen related receptor (ERR) signaling pathway from Tox21 library - cell viability counter screen (AID 1224834). Further: nearly all actives have a fitted effect of over 30% in size. In a few lines:
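CellTiter-Fluor fluorescence measured; ERR cells; 17.5 h compound incubation at 37 C; 30 min reagent step.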

In test [16] the target is Luciferin 4-monooxygenase (Photinus pyralis) (UniProt P08659). Put plainly: qHTS assay to identify small molecule inhibitors of firefly luciferase (AID 1224835). Further: nearly all actives have a fitted effect of over 25% in size. Further: potency means the concentration at half of the fitted maximal effect. An outline of the steps: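 Quantitative HTS format; KM concentrations of both substrates. Purified P. pyralis FLuc activity quantified from luminescence images.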
Sequence of Luciferin 4-monooxygenase (Photinus pyralis) (P08659 whole entry, looked up): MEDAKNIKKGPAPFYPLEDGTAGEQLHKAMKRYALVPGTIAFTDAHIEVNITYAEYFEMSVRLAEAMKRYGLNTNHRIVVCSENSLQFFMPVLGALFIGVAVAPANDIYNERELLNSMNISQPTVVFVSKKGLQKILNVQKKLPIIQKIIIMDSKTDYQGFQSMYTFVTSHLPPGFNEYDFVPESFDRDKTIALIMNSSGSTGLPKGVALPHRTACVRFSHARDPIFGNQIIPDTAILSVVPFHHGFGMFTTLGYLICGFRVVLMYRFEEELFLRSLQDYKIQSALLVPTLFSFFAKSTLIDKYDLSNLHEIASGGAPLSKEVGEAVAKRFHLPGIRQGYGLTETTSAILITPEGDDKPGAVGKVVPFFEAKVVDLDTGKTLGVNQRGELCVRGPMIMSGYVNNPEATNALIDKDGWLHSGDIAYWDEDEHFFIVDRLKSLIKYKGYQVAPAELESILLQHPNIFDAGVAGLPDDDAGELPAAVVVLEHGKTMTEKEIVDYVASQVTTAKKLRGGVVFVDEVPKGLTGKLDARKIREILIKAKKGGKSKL
The nature of test [17]: qHTS assay to identify small molecule antagonists of the constitutive androstane receptor (CAR) signaling pathway - cell viability counter screen (AID 1224837). Further: series mostly up to about 92 µM; nearly all actives have a fitted effect of over 45% in size. In a few lines: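 Using CellTiter-Fluor, viability is scored in HepG2 cells stably carrying hCAR and a 2.2kb CYP2B6 reporter after 23 hr compound exposure across 15 concentrations, with CITCO present at 50 nM.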

In test [18] the target is Nuclear receptor subfamily 1 group I member 3 (Homo sapiens) (UniProt Q14994). Put plainly: qHTS assay to identify small molecule antagonists of the constitutive androstane receptor (CAR) signaling pathway (AID 1224838).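 Further: HepG2 cells stably expressing hCAR with CYP2B6 luciferase reporter stimulated by CITCO; nearly all actives have a fitted effect of over 40% in size.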 In a few lines:
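Reporter luminescence was quantified after 24 h exposure of hCAR/CYP2B6-2.2kb double-stable HepG2 cells to compounds at 15 concentrations in the presence of 50 nM CITCO final.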

Test [19] shares this target. Nature of the test: qHTS assay to identify small molecule agonists of the constitutive androstane receptor (CAR) signaling pathway (AID 1224839). Further: nearly all actives have a fitted effect of over 15% in size. Further: potency means the concentration at half of the fitted maximal effect. On activation: series mostly up to about 92 µM. An outline of the steps:
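Compounds tested at 15 concentrations on HepG2 cells stably harbouring hCAR and CYP2B6-2.2kb reporter constructs, co-treated with PK11195 (0.75 uM final), 24 h at 37 C; luminescent reporter signal quantified.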

The nature of test [20]: qHTS assay to identify small molecule agonists of the constitutive androstane receptor (CAR) signaling pathway - cell viability counter screen (AID 1224836). Further: series mostly up to about 92 µM; nearly all actives have a fitted effect of over 45% in size. In a few lines:
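23 h treatment, 37 C, 5% CO2. Cell line: HepG2 stably expressing hCAR with a CYP2B6-2.2kb construct. Co-treatment: PK11195, 0.75 uM final. Read-out: CellTiter-Fluor fluorescence intensity.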

Here are results for eight compounds from PubChem BioAssay (Tox21).

The structures appear in SMILES notation. Results filed as inconclusive are left out. Unmarked numbers belong to inactive results. Active and inactive are the calls of the source. Unless noted, the call rests on the fitted dose curve; in most records, active means well fitted curve in the direction sought with a large enough effect in the repeat runs; inconclusive means weak or mixed curves; inactive means no such curve, though single readings can be large; an effect the other way counts as inactive or inconclusive.

Sequence of Nuclear receptor subfamily 1 group I member 3 (Homo sapiens) (Q14994 whole entry, looked up): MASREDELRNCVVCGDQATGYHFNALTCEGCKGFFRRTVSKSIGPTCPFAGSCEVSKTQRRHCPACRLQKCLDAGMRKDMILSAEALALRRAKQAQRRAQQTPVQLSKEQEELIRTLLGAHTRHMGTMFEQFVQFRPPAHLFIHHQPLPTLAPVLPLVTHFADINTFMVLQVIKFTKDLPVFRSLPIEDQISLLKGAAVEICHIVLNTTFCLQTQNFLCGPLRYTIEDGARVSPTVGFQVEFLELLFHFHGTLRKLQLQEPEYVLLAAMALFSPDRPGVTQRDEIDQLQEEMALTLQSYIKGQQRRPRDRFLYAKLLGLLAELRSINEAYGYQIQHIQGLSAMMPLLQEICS

In the case of `O/N=C/C=N/O`, the outcome in [1], in [2], in test [3], in test [4], in [5] and in test [6] was inactive. In addition, the outcome in test [7], in test [8], in [9], in test [11], in [12] and in [13] was inactive. In addition, the outcome in test [15] and in test [17] was inactive. Further, the Potency result in test [10], in [14], in [16], in test [18] and in [19] was “inactive” each time.
With `C=C(C)[C@@H]1CC=C(C)C(=O)C1`, the outcome in test [1], in test [2], in test [3], in [4], in test [5] and in test [6] was inactive. The outcome in test [7], in test [8], in test [9], in test [11], in [12] and in [15] was inactive. In addition, the result in [20] and in [17] was inactive. Also, the Potency entry in [10] and in test [16] was “inactive” throughout.
Regarding `Cn1nnc2c(C(N)=O)ncn2c1=O`, the compound was classed as inactive in test [1], in test [2], in test [3], in test [4], in test [5] and in test [6]. Also, the outcome in test [7], in [8], in test [9], in test [11], in [12] and in test [13] was inactive. For the same compound, the outcome in test [15] and in [17] was inactive. Further, the Potency result in test [10], in test [14], in test [16], in test [18] and in test [19] was “inactive” throughout.
Consider `Cn1c(=O)c2[nH]c(Br)nc2n(C)c1=O`, for which the outcome in test [1], in test [2], in [3], in test [4], in test [5] and in test [6] was inactive. In addition, the compound was called inactive in test [7], in test [8], in [9], in test [11], in test [12] and in test [13]. Further, the compound was called inactive in test [15] and in [17]. Besides, the Potency entry in test [10], in [14], in test [16], in test [18] and in test [19] was “inactive” in each case.
`c1ccc(B(c2ccccc2)c2ccccc2)cc1`: the result in test [1], in [2], in [3], in test [4], in [5] and in test [6] was inactive. Besides, the call in [7], in test [8], in test [9], in [11], in test [12] and in test [13] was inactive. Also, the call in [15] and in test [17] was inactive. Further, the Potency result in [10] and in test [18] was “inactive” in each case. Besides, the Potency in [14] is 54.4 µM (active); in test [16], 31.7 µM (active); in test [19], 48.5 µM (active).
As for `C=C(C)C1CC=C(C)C(=O)C1` (stereo not given), the compound was called inactive in test [2], in [3], in [4], in [5], in test [6] and in test [7]. Further, the call in [8], in [9], in [11], in test [12], in test [15] and in [20] was inactive. For the same compound, the compound was called inactive in [17]. The Potency entry in test [10] and in test [16] was “inactive” each time.
Turning to `NCC1(Cc2noc(=O)[nH]2)CCCCC1`, the call in test [1], in [2], in test [3], in [4], in [5] and in test [6] was inactive. Also, the call in [7], in test [8], in test [9], in test [11], in [12] and in [13] was inactive. Besides, the compound was classed as inactive in test [15] and in [17]. Also, the Potency entry in test [10], in [14], in test [16], in [18] and in test [19] was “inactive” throughout.
As for `CC(CO)(CO)CO`, the call in test [1], in test [2], in test [3], in test [4], in [5] and in test [6] was inactive. The compound was classed as inactive in test [7], in test [8], in [9], in [11], in test [12] and in [13]. Moreover, the result in test [15] and in [17] was inactive. In addition, the Potency entry in [10], in [14], in test [16], in test [18] and in [19] was “inactive” in each case.
